Our source for the growth inhibition values is PubChem BioAssay (NCI).

Assay [1] can be described thus: NCI Yeast Anticancer Drug Screen. Data for the rad50 strain (AID 155).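 Also: 0% = growth of vehicle-only cultures of the same strain.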 Particulars: S. cerevisiae rad50 strain growth inhibition; at 50.0 µM; active compounds read high. Put shortly:
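Genetically altered yeast (DNA repair pathway); compound treatment; growth inhibition vs vehicle ctrl.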

The nature of assay [2]: NCI Yeast Anticancer Drug Screen. Data for the mec2-1 strain (AID 157). Particulars: S. cerevisiae mec2-1 strain, at 50.0 µM, active compounds read high. Put shortly:
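Strain: mec2-1 (DNA repair/cell cycle alteration). Compound exposure, then growth measured; inhibition expressed relative to vehicle.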

The nature of assay [3]: NCI Yeast Anticancer Drug Screen. Data for the sgs1 mgt1 strain (AID 161).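 Also: 0% = growth of cultures given vehicle only.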 Particulars: S. cerevisiae sgs1 mgt1 strain, at 50.0 µM, active compounds read high. Put shortly:
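Inhibition of yeast growth, normalised to vehicle-treated controls, is reported for a strain bearing genetic alterations in DNA damage repair.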

A short description of assay [4]: NCI Yeast Anticancer Drug Screen. Data for the cln2 rad14 strain (AID 165).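 Also: 0% = growth equal to vehicle treated cultures.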 Particulars: S. cerevisiae cln2 rad14 strain, at 50.0 µM, active compounds read high. Put shortly:
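Compounds are applied to the cln2 rad14 yeast strain, and growth is then compared with that of vehicle-treated cultures to give inhibition.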

Assay [5] in a line: NCI Yeast Anticancer Drug Screen. Data for the bub3 strain (AID 167). Particulars: S. cerevisiae bub3 mutant strain, at 50.0 µM, active compounds read high. Put shortly: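 Yeast carrying a defined mutation is treated with each compound, and growth is compared with that of vehicle-exposed cells to give inhibition.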
A short description of assay [6]: NCI Yeast Anticancer Drug Screen. Data for the mlh1 rad18 strain (AID 175). The following applies: S. cerevisiae mlh1 rad18 strain growth inhibition; at 50.0 µM; active compounds read high. Put shortly: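 Read-out is yeast growth inhibition, calculated against vehicle-only controls. The compound was applied to a strain engineered with DNA damage repair alterations.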

About 79,000 compounds went through this panel and 15% of them were active in at least one assay; those are over-represented in the sample as a whole. A number with no mark means an inactive call. Active and inactive are the calls of the source. Rule as the data show it: active = growth inhibition above about 70%; inactive = the rest.

Regarding `COC1=CC(=O)c2ccc(C(C)C)cc2C1(C)C1=NC(C)(C)CO1` (stereo unspecified), the growth inhibition was -1.55% in assay [1]; -14.4% in assay [2]; -0.85% in assay [3]; 16.8% in assay [4]; -6.45% in assay [5]; -9.8% in assay [6].
`O=C(CCl)OCc1ccc(Cl)cc1`: the growth inhibition in assay [1] was 4.5%; in assay [2] it was 2.55%; in assay [3], -3.75%; in assay [4], -27.8%; in assay [5] it was 1.25%; in assay [6], -9.45%.
`O=C(/C=N/O)Nc1cccc(Cl)c1I`: the growth inhibition in assay [1] was 18.4%; in assay [2], -5.2%; in assay [3], 30.1%; in assay [4], 2.95%; in assay [5], 12.6%; in assay [6], 10.4%.
In the case of `CN(C)C(=O)Nc1ccc(C#N)cc1`, the growth inhibition was 10.1% in assay [1]; 2.3% in assay [2]; -13.3% in assay [3]; -25.1% in assay [4]; -5.15% in assay [5]; -8.2% in assay [6].
For `O=C1CCCCCCCCCCOCCCCO1`, the growth inhibition in assay [1] is -2.4%; in assay [2], 2.9%; in assay [3], 14.8%; in assay [4], 24.1%; in assay [5], 27.7%; in assay [6], -13.4%.
Regarding `Cc1cc2c(C(C)C)c(O)c(O)c(C=Nc3ccccc3O)c2c(O)c1-c1c(C)cc2c(C(C)C)c(O)c(O)c(C=Nc3ccccc3O)c2c1O`, the growth inhibition in assay [1] was -25.3%; in assay [2], -9.2%; in assay [3], -20.9%; in assay [4] it was -23.4%; in assay [5] it was -9.75%; in assay [6] it was -26.3%.
For the compound `CCOC(=O)C(NC(C)=O)C(O)c1ccccc1` (stereo unspecified), the growth inhibition in assay [1] is -8.85%; in assay [2] it was -16.2%; in assay [3] it was -2%; in assay [4] it was -24.6%; in assay [5], -37.4%; in assay [6], -9.95%.
Regarding `CCCCSCc1nc2nc(Cl)c(Cl)nc2[nH]1`, the growth inhibition in assay [1] was -18.1%; in assay [2], -37.2%; in assay [3], -23.9%; in assay [4] it was 1.15%; in assay [5], -44.8%; in assay [6], -9.25%.
As to `CC(C)=CCC/C(C)=C/C=O`, the growth inhibition in assay [1] was 9.1%; in assay [2], 2.95%; in assay [3] it was 5.1%; in assay [4], 9.6%; in assay [5] it was 7.95%; in assay [6], 8.4%.
Take `CS(=O)(=O)C1CCCCC1SC#N` (stereo unspecified): the growth inhibition is -5.1% in assay [1]; -16.7% in assay [2]; -14.5% in assay [3]; -19% in assay [4]; 4.1% in assay [5]; 3.45% in assay [6].
Turning to `O=[N+]([O-])c1ccc(Cl)c(C=NC23CC4CC(CC(C4)C2)C3)c1`, the growth inhibition was -13.6% in assay [1]; -24.8% in assay [2]; -29% in assay [3]; -9.3% in assay [4]; -22.9% in assay [5]; -8.9% in assay [6].
Regarding `COC(=O)NN(C(=O)OC)C12CCCC1N(C(=O)OC)N(C(=O)OC)c1c2ccc2ccccc12` (stereo unspecified), the growth inhibition in assay [1] was 32.1%; in assay [2] it was -1.55%; in assay [3], 0.6%; in assay [4] it was -4.9%; in assay [5], 1.9%; in assay [6], 6.75%.
With `CCN(CC)C(=O)c1cccc(C(=O)N(CC)CC)n1`, the growth inhibition is 11.1% in assay [1]; 3.6% in assay [2]; 10.2% in assay [3]; 39.4% in assay [4]; 21.4% in assay [5]; 24.7% in assay [6].
As to `O=C(N/N=C/C1CCCCC1)C(=O)N/N=C/C1CCCCC1`, the growth inhibition in assay [1] was 4.45%; in assay [2], 6.65%; in assay [3], 8.55%; in assay [4] it was -7.45%; in assay [5], 28.2%; in assay [6], -58.5%.
As to `CCc1c(O)nc(Nc2nc3ccccc3[nH]2)[nH]c1=O`, the growth inhibition in assay [1] is -34.4%; in assay [2] it was -21.8%; in assay [3] it was -21.4%; in assay [4], -23.5%; in assay [5] it was -33%; in assay [6], -56.5%.
For `CCCCOc1ccc(C(=O)C(C(c2ccccc2)N2CCOCC2)N2CCOCC2)cc1` (stereo unspecified), the growth inhibition was -7.8% in assay [1]; -4.85% in assay [2]; -9.4% in assay [3]; -6.8% in assay [4]; -12.2% in assay [5]; 9.2% in assay [6].
As to `COc1ccc(-c2c(-c3ccccc3)c(-c3ccccc3)nn2-c2ccccc2)cc1`, the growth inhibition in assay [1] is 45.2%; in assay [2], 4.85%; in assay [3] it was 34.8%; in assay [4] it was 22.4%; in assay [5] it was 2.5%; in assay [6], 20.9%.
Consider `N#CCCN(c1ccc(C=Nc2cccc([N+](=O)[O-])c2)cc1)S(=O)(=O)c1ccccc1`, for which the growth inhibition in assay [1] is 0.75%; in assay [2] it was 5.65%; in assay [3], 14.7%; in assay [4] it was 8.1%; in assay [5] it was -1%; in assay [6], 14.4%.
For the compound `COc1ccc(NC(=O)c2c(Br)c(Br)c(Br)c(Br)c2C(=O)O)c(Cl)c1`, the growth inhibition was 92.5% (active) in assay [1]; 88.7% (active) in assay [2]; 92% (active) in assay [3]; 83.5% (active) in assay [4]; 90.3% (active) in assay [5]; 95.2% (active) in assay [6].
Consider `CNC(=O)OCc1c(COC(=O)NC)c(-c2ccccc2)n(-c2ccccc2)c1C`, for which the growth inhibition in assay [1] was 24.4%; in assay [2], 27.8%; in assay [3], 44.8%; in assay [4], 37.9%; in assay [5], 22.9%; in assay [6], 88.1% (active).
In the case of `CC1(C)CC(c2c[nH]c3ccccc23)=CC2=Nc3ccccc3C21O` (stereo unspecified), the growth inhibition in assay [1] was -41.9%; in assay [2] it was 6.7%; in assay [3] it was 3.8%; in assay [4], 15%; in assay [5], 2.65%; in assay [6], 16.7%.
